# Assay results: the supplement of paper PMC4466140
# Target: ScBbc1
# Experiment: SPOT peptide array binding signal intensity (averaged, normalized) (arbitrary units (background-subtracted, floor 0; scale differs between SH3 domains)); higher = stronger binding of the SH3 domain to the peptide
# In short: (§1)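 GST-fused SH3 domains from four yeast species were expressed in E. coli BL21(DE3), purified on glutathione Sepharose and incubated at 10 μg/ml overnight at 4°C in TBS-based blocking buffer on cellulose membranes carrying synthetic 15-mer peptides, with cysteines replaced by serines. Bound protein was detected with anti-GST antibody, an HRP anti-mouse secondary and luminol, then imaged and quantified with Genespotter. Binding signal is the normalized, background-subtracted spot intensity averaged over replicates, in arbitrary units that differ between domains.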
row,Binder,SPOT peptide array binding signal intensity
1,NQARKPFLLPATELS,3.75

# Target: ScBem1-D1
# Experiment: as above
# In short: as §1
row,Binder,SPOT peptide array binding signal intensity
1,NQARKPFLLPATELS,3.5

# Target: ScBzz1-D1
# Experiment: as above
# In short: as §1
row,Binder,SPOT peptide array binding signal intensity
1,NQARKPFLLPATELS,13

# Target: ScBzz1-D2
# Experiment: as above
# In short: as §1
row,Binder,SPOT peptide array binding signal intensity
1,NQARKPFLLPATELS,6.5

# Target: ScCyk3
# Experiment: as above
# In short: as §1
row,Binder,SPOT peptide array binding signal intensity
1,NQARKPFLLPATELS,8

# Target: ScFus1
# Experiment: as above
# In short: as §1
row,Binder,SPOT peptide array binding signal intensity
1,NQARKPFLLPATELS,15

# Target: ScHof1
# Experiment: as above
# In short: as §1
row,Binder,SPOT peptide array binding signal intensity
1,NQARKPFLLPATELS,0.5

# Target: ScHse1
# Experiment: as above
# In short: as §1
row,Binder,SPOT peptide array binding signal intensity
1,NQARKPFLLPATELS,1630

# Target: ScLsb1
# Experiment: as above
# In short: as §1
row,Binder,SPOT peptide array binding signal intensity
1,NQARKPFLLPATELS,23.5

# Target: ScLsb2
# Experiment: as above
# In short: as §1
row,Binder,SPOT peptide array binding signal intensity
1,NQARKPFLLPATELS,≤ 0

# Target: ScLsb3
# Experiment: as above
# In short: as §1
row,Binder,SPOT peptide array binding signal intensity
1,NQARKPFLLPATELS,≤ 0

# Target: ScLsb4
# Experiment: as above
# In short: as §1
row,Binder,SPOT peptide array binding signal intensity
1,NQARKPFLLPATELS,≤ 0

# Target: ScMyo3
# Experiment: as above
# In short: as §1
row,Binder,SPOT peptide array binding signal intensity
1,NQARKPFLLPATELS,≤ 0

# Target: ScMyo5
# Experiment: as above
# In short: as §1
row,Binder,SPOT peptide array binding signal intensity
1,NQARKPFLLPATELS,≤ 0

# Target: ScNbp2
# Experiment: as above
# In short: as §1
row,Binder,SPOT peptide array binding signal intensity
1,NQARKPFLLPATELS,≤ 0

# Target: ScPex13
# Experiment: as above
# In short: as §1
row,Binder,SPOT peptide array binding signal intensity
1,NQARKPFLLPATELS,≤ 0

# Target: ScRvs167
# Experiment: as above
# In short: as §1
row,Binder,SPOT peptide array binding signal intensity
1,NQARKPFLLPATELS,4.67

# Target: ScSho1
# Experiment: as above
# In short: as §1
row,Binder,SPOT peptide array binding signal intensity
1,NQARKPFLLPATELS,105

# Target: ScSla1-D1-D2
# Experiment: as above
# In short: as §1
row,Binder,SPOT peptide array binding signal intensity
1,NQARKPFLLPATELS,≤ 0

# Target: ScSla1-D3
# Experiment: as above
# In short: as §1
row,Binder,SPOT peptide array binding signal intensity
1,NQARKPFLLPATELS,8

# Target: SpAbp1-D1
# Experiment: as above
# In short: as §1
row,Binder,SPOT peptide array binding signal intensity
1,NQARKPFLLPATELS,34

# Target: SpBbc1
# Experiment: as above
# In short: as §1
row,Binder,SPOT peptide array binding signal intensity
1,NQARKPFLLPATELS,≤ 0

# Target: SpBzz1-D1
# Experiment: as above
# In short: as §1
row,Binder,SPOT peptide array binding signal intensity
1,NQARKPFLLPATELS,≤ 0

# Target: SpBzz1-D2
# Experiment: as above
# In short: as §1
row,Binder,SPOT peptide array binding signal intensity
1,NQARKPFLLPATELS,≤ 0

# Target: SpCyk3
# Experiment: as above
# In short: as §1
row,Binder,SPOT peptide array binding signal intensity
1,NQARKPFLLPATELS,1

# Target: SpHof1
# Experiment: as above
# In short: as §1
row,Binder,SPOT peptide array binding signal intensity
1,NQARKPFLLPATELS,24.5

# Target: SpHof1-2
# Experiment: as above
# In short: as §1
row,Binder,SPOT peptide array binding signal intensity
1,NQARKPFLLPATELS,0.5

# Target: SpHof1-3
# Experiment: as above
# In short: as §1
row,Binder,SPOT peptide array binding signal intensity
1,NQARKPFLLPATELS,870

# Target: SpHse1
# Experiment: as above
# In short: as §1
row,Binder,SPOT peptide array binding signal intensity
1,NQARKPFLLPATELS,770

# Target: SpLsb1
# Experiment: as above
# In short: as §1
row,Binder,SPOT peptide array binding signal intensity
1,NQARKPFLLPATELS,11

# Target: SpLsb4
# Experiment: as above
# In short: as §1
row,Binder,SPOT peptide array binding signal intensity
1,NQARKPFLLPATELS,≤ 0

# Target: SpMyo1
# Experiment: as above
# In short: as §1
row,Binder,SPOT peptide array binding signal intensity
1,NQARKPFLLPATELS,≤ 0

# Target: SpNbp2
# Experiment: as above
# In short: as §1
row,Binder,SPOT peptide array binding signal intensity
1,NQARKPFLLPATELS,7

# Target: SpPex13
# Experiment: as above
# In short: as §1
row,Binder,SPOT peptide array binding signal intensity
1,NQARKPFLLPATELS,≤ 0

# Target: SpRvs167
# Experiment: as above
# In short: as §1
row,Binder,SPOT peptide array binding signal intensity
1,NQARKPFLLPATELS,≤ 0

# Target: SpSla1-D1-D2
# Experiment: as above
# In short: as §1
row,Binder,SPOT peptide array binding signal intensity
1,NQARKPFLLPATELS,≤ 0

# Target: SpSla1-D3
# Experiment: as above
# In short: as §1
row,Binder,SPOT peptide array binding signal intensity
1,NQARKPFLLPATELS,≤ 0
